Screens (PubChem)
Sampled rows, rich in hits. Any-hit rate of the full collection: about 15%.
Pf growth 48h: Primary qHTS for delayed death inhibitors of the malarial parasite plastid, 48 hour incubation. 310,000 tested, 5.9% active. P. falciparum luciferase growth in erythrocytes, 48 h. Potency, µM (top dose mostly 28.7 µM), for the others: at the highest dose activity change, negative = inhibition, usual class: inhibitors; further: potency means the concentration at half of the fitted maximal effect; on the % scale 0 is the no-effect control and ±100 the full control effect
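Cell-based growth assay: transgenic P. falciparum expressing firefly luciferase, cultured in red cells within RPMI 1640 containing 0.5% w/v Albumax, 24 mM bicarbonate and gentamycin. A drop in luciferase activity indicates inhibition.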
HCV inh: qHTS Assay for Inhibitors of Hepatitis C Virus (HCV) | Huh7.5.1 HCVcc-Cre infection, luciferase reporter, 44 h | Potency, µM (series often up to 41.8 µM), without a hit: at the top dose activity change, negative = inhibition, most hits filed as inhibitors | 340,000 tested, 3.4% active | AID 651820, 2012; further: potency means the concentration at half of the fitted maximal effect; on the % scale 0 is the no-effect control and ±100 the full control effect
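Reporter virus HCVcc-Cre (~0.5 moi) infects cells exposed to compound; seeding density 1,000 cells/well with 4 h settling beforehand. Luminescence, 15 sec read, taken 44 h post-infection following a 15 min RT substrate incubation.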
Sm TGR block: qHTS Assay for the Inhibitors of Schistosoma Mansoni Peroxiredoxins | Schistosoma mansoni thioredoxin glutathione reductase (TGR), Q962Y6 | purified TGR, DTNB reduction, TNB absorbance 405 nm | Potency, µM (series often up to 114 µM), for the others: at the highest dose activity change, negative = inhibition, actives largely listed as inhibitors | 360,000 tested, 3% active | AID 485364, 2010; further: potency means the concentration at half of the fitted maximal effect; on the % scale 0 is the no-effect control and ±100 the full control effect; nearly all actives have a fitted effect of over 60% in size
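TGR 20 nM + NADPH 100 uM (dispensed conc.), cpd preinc 15 min RT; start with NADPH (500 uM addition) then DTNB (15 mM addition). Kinetic TNB absorbance, 405 nm filter. Four-parameter Hill fit across titration.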
Pf growth 96h: Primary qHTS for delayed death inhibitors of the malarial parasite plastid, 96 hour incubation; Potency, µM (doses to about 28.7 µM), for the others: top-dose activity change, negative = inhibition, actives largely listed as inhibitors; AID 504834, 2011; 320,000 tested, 6.9% active; P. falciparum luciferase reporter growth, 96 h; further: potency means the concentration at half of the fitted maximal effect; on the % scale 0 is the no-effect control and ±100 the full control effect
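P. falciparum expressing integrated firefly luciferase grown in erythrocytes (2% hematocrit, 0.05% parasitemia final) with compounds for 96 hours at 37 C, 5% CO2. Growth inhibition read as loss of luminescence after adding luciferase detection reagent.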
HCMV inh: qHTS Assay for inhibitors of the human cytomegalovirus (HCMV); HFF cells, HCMV-luciferase reporter, 72 h; hits give low values; activity change, negative = inhibition, % at 57.5 µM; 410,000 tested, 4.5% active; AID 1259415, 2018; in the data active means activity change below about -60%; inconclusive means no clear call, values can overlap the other calls; inactive means above about -39%; further: on the % scale 0 is the no-effect control and ±100 the full control effect
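After 16 h attachment at 37C, HFF cells received test compound and HCMV-luciferase (1 PFU/cell); reporter luminescence read 72 h later, data normalized against buffer-only and known inhibitor Salinomycin.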
SARS PLpro yeast: qHTS of Yeast-based Assay for SARS-CoV PLP. S. cerevisiae expressing SARS-CoV PLpro, growth rescue. Potency, µM (series often up to 32.9 µM), for inactives: top-dose activity, positive = growth rescue, most hits filed as activators. 330,000 tested, 0.19% active; calls by dose curve; further: potency means the concentration at half of the fitted maximal effect; 0% is about no effect; nearly all actives have a fitted effect of over 55% in size
* hit, by the source's call; ? = inconclusive; · = not tested or not shown; ! = a repeat was not active; [ ] = dose if it differs, or a comment. Unless noted, the call rests on the fitted dose curve; in most records, active means well fitted curve in the direction sought with a large enough effect; inconclusive means small, poorly fitted or top-dose-only effect, or another doubt; inactive means no such curve, though single readings can be large; an effect the other way counts as inactive or inconclusive.

SMILES	Pf growth 48h	HCV inh	Sm TGR block	Pf growth 96h	HCMV inh	SARS PLpro yeast
COC(=O)CC/C(C)=N\Nc1ccc([N+](=O)[O-])cc1[N+](=O)[O-]	17%	-16%	41%	0%	-103*	6%
C(=C/c1nccc2c1[nH]c1ccccc12)/c1ccc2c(c1)OCO2	2.9µM*	5%	0%	-4%	18	-17%
CN1CCC(N2CCN(C3CN(CCc4ccccc4)S(=O)(=O)C3)CC2)CC1 (stereo not given)	·	·	·	·	2	·
COc1ccc(/C=N/NC(=O)c2cccnc2)cc1CSc1ccccn1	13%	-12%	-33%	-6%	?	3%
C=CCn1c(C)cc(C2=NNC(=NCc3ccccc3)SC2)c1C	-20%	?	-33%	10µM*	31	4%
Cc1ccc(C(=O)N2CCc3cc(CNS(=O)(=O)c4cccs4)ccc32)cc1	·	·	2%	·	-39	·
CCOc1ccccc1C(=O)NC(C)c1ccc(-n2ccnc2)cc1 (stereo not given)	?	?	?	8.3µM*	-37	0%
CCOC(=O)CCN(C(=O)Nc1ccccc1)C1CCCCC1	·	31%	·	·	-22	·
O=C(Nc1ccc2oc(-c3ccncc3)nc2c1)c1ccco1	?	-8%	35µM*	18%	77	-25%
CC(C)Oc1ccc(CN2CCC2(C)C(=O)Nc2cccc3cccnc23)cc1 (stereo not given)	·	·	·	·	-78*	·
CCOC(=O)c1c(C)[nH]c(CCC(=O)Nc2cc(C)ccc2OC)c1C	·	·	2%	·	-5	·
CC(C)n1cnc2c(Nc3cccc(Cl)c3)nc(NCCCO)nc21	?	11µM*	4%	15µM*	93	-1%
COc1cc(/C=C/C(=O)OCN2C(=O)c3ccccc3C2=O)ccc1OC(F)F	13%	4%	-16%	9%	33	?
Fc1ccc(CNCc2ccccc2Cl)cc1	3%	11%	1%	20%	?	0%
CN(CC(=O)Nc1cccc(F)c1)CC(=O)NC(c1ccccc1)c1ccccc1	12µM*	-17%	-11%	?	9	-3%
O=C(/C=C/c1cccc(Cl)c1)NCCCN1CCOCC1	17%	3%	-19%	?	?	-4%
CCCCOCC1CN(CCCC)S(=O)(=O)c2c(NCc3cc(OC)c(OC)c(OC)c3)cccc2O1 (stereo not given)	·	·	·	·	-11	·
Cc1ccccc1CNC(=O)C1CCN(c2nnc(C)c3c(C)n(-c4ccccc4)nc23)CC1	·	·	-2%	·	-2	·
COC(=O)CCC(=O)Nc1cccc([N+](=O)[O-])c1	14%	-3%	0%	12µM*	-5	2%
Cc1c(CC(=O)NCc2ccc(F)cc2)c(=O)oc2cc(O)c(Cl)cc12	·	·	9%	·	?	·
CCCCN1C=CC(=C2N=c3cccc([N+](=O)[O-])c3=N2)C=C1	86%	0%	5%	44%	74	10%
COc1cc(-c2cc(-c3ccccc3)nc(SCC(=O)Nc3nccs3)c2C#N)cc(OC)c1OC	1.2µM*	-23%	35%	?	16	1%
COc1cc(C2C(C#N)=C(N)N(c3cccnc3)C3=C2C(=O)CCC3)ccc1O (stereo not given)	·	14%	0%	?	34	-6%
CCCCCCN1C[C@H](n2cc(-c3ccc(F)cc3)nn2)[C@@H](O)C[C@@H]1c1ccc(Cl)cc1	·	·	·	·	-102*	·
Cc1cc(NC(=O)C(C)SCC(=O)Nc2ccccc2N2CCCC2)no1 (stereo not given)	?	-5%	-19%	-29%	-9	0%
